Assays:
Experiment in all cases: PBM binding z-score (relative to random genomic background probes); higher = stronger binding; sequences stand for … in GC…GCGATTGACAGCGTAGAATGAAGG
[1] = test system: RARb homodimer (NR concentration 270 nM)
Procedure, shortened: (§1)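 Random background probes are the reference for binding z-scores. These scores derive from regression-normalized fluorescence on custom Agilent 4×180K protein-binding microarrays incubated 1 h with ligand-free nuclear receptor dimers. Binding was detected with antibodies against each partner (one per run).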

[2] = test system: RARg:RXRa (NR concentration 270 nM, RXRa partner concentration 90 nM)
Procedure, shortened: as §1

[3] = test system: RARg homodimer (NR concentration 270 nM)
Procedure, shortened: as §1

[4] = test system: RXRa DBDmut IVT, anti-RXR (DBD mutation: RXRa K156A/R161A, NR concentration 90 nM)
Procedure, shortened: as §1

[5] = test system: RXRa homodimer (NR concentration 180 nM)
Procedure, shortened: as §1

[6] = test system: THRa:RXRa (NR concentration 90 nM, RXRa partner concentration 90 nM)
Procedure, shortened: as §1

[7] = test system: THRa homodimer (NR concentration 90 nM)
Procedure, shortened: as §1

[8] = test system: VDR:RXRa (NR concentration 270 nM, RXRa partner concentration 90 nM)
Procedure, shortened: as §1

[9] = test system: VDR homodimer (NR concentration 270 nM)
Procedure, shortened: as §1

Sequence	PBM binding z-score [1]	PBM binding z-score [2]	PBM binding z-score [3]	PBM binding z-score [4]	PBM binding z-score [5]	PBM binding z-score [6]	PBM binding z-score [7]	PBM binding z-score [8]	PBM binding z-score [9]
ATCGAAAGGTAGTGAGGTGAGTATACAGAAAGGC	0.406	0.407	0.62	-0.693	0.164	1.5	0.917	-0.165	-0.237
TCGAGTAGGCTAGGGGCATTCAGAATGGCGTCGA	-0.0899	-0.329	-0.498	-0.0684	0.0581	0.177	-0.929	-0.094	-0.279
GATACAGGGTCAAGGCCAGACTACGCGTATTGAT	3.74	5.51	5.17	2.76	5.73	3.8	1.55	4.28	2.1
ATTGAAAGGTCGACGAGGTGAGTATACACCGTTT	3.13	4.19	4.05	1.2	4.31	3.89	1.14	5.31	1.58
TCTTGTAAATCAATAGAGGTTAAGAAAGTGCGCT	1.42	0.907	0.577	1.23	1.46	1.56	0.0458	1.98	0.639
ACAGACAGGTGATGAAGGGAACTCAGGCTATCAT	0.0495	0.231	0.46	-0.425	0.238	0.341	-0.114	-0.182	-0.128
ATATGTAGGTTAGCTAGGGTCATTCAGACTAGGC	3.17	3.33	2.68	1.24	3.71	5	2.64	5.2	3.63
GCTTACGGGTCAGAGGTTATAGCATGAATAGAAT	2.66	4.85	3.51	1.24	6.16	2.66	-0.0589	3.48	0.979
GTACCAAGGTGAATAGGTCGTGGATGAGTAGGCG	2.29	3.12	1.51	-0.652	2.44	1.91	0.648	0.918	-0.0897
TCGAGTAGGTTAGGGGCTTTCAGAATGGCGTCGA	0.146	-0.192	-0.707	0.128	0.00359	-0.109	0.122	-0.3	-0.301
CCTACTGGGCCGAAAAGGTCATTGATGCCGATAA	4.31	4.56	3.89	0.386	4.95	3	0.639	4.48	2.13
GCTGGTAGGTCAGGTTGGTCAGCTAACGGGTACG	2.87	2.48	3.76	0.0797	1.23	1.12	0.417	1.04	0.965
CCGACTTGGGCAGAAAGGTTACCATACCATCCGG	1.52	0.806	0.702	-0.476	1.3	0.651	-0.379	0.0426	-0.411
CCTTACGGGTCACGAGGTTATGGCACGACGAGCG	3.8	6.05	5.55	1.3	6.91	3.72	1.19	4.99	1.71
TCTTGAAGATCAATAGAGGTTAAGAAAGTGCGCT	1.17	0.73	0.205	0.671	1.49	2.53	-0.674	1.92	-0.178
GTGACTGGGGCAAAGCAGGTTACCATAAGGTTGG	1.55	1.43	1.19	-0.205	0.875	3.35	0.631	0.488	0.275
CCTGCTAGGTCAAGGTCAGCTAATCTACAGTATG	5.07	5.45	7.01	2.36	4.54	3.97	2.88	3.4	1.23
TAGCCTAGGTCATTCCGGGGCCAGTATAGAAAGC	3.12	5.28	4.24	1.28	2.66	3.63	0.929	2.94	1.46
AATATAGGGTCATCGTAGGCCAGAGTACGCACAG	3.83	5.9	5.5	3.83	6.83	4.67	2.3	5.22	3.76
CCGACTGGGGCAAAGGTTGCCATACTCAGTACGA	0.697	1.32	0.395	-0.142	1.32	0.333	-0.54	0.133	0.111
AGAATGAGGTTATACGTAGATCAGGGGAGAAAGT	0.956	1.78	1.26	2.05	2.14	2.25	0.738	1.42	1.45
TGGCCTAGGTCATTGGGCCAGTATAGTACGCATC	2.71	3.81	4.21	0.818	2.68	2.71	0.295	1.87	0.451
TATACAGGGTCAATGGCCAGAGTACGAATGTCGA	3.21	5	4.73	2.43	5.41	3.22	0.631	4.05	2.79
ATACCAAGTTGATCGTGAGGTCGTTGATACTAAC	1.39	1.26	0.677	1.34	1.08	2.75	2.33	2.68	3.08
TCTTGTAGATCAATAGTGGTTAAGAAAGTGCGCT	-0.161	-0.0273	-0.193	0.933	0.198	0.0334	-0.033	0.673	0.464
AATACAGGGTCACTAGGCCAGAATAGGTACGAAT	3.3	5.17	4.76	2.85	5.58	3.41	1.4	4.2	2.52

Sequence	PBM binding z-score [1]	PBM binding z-score [2]	PBM binding z-score [3]	PBM binding z-score [4]	PBM binding z-score [5]	PBM binding z-score [6]	PBM binding z-score [7]	PBM binding z-score [8]	PBM binding z-score [9]
ATCTCTAGGTAACAAGTTTAGTGAAAGAGAGGAC	0.455	0.384	0.772	0.0199	0.165	0.929	0.836	0.823	0.684
AGAACGAGGGCAAGCTGAGTTGATAGCAGAGTAG	1.06	1.53	1.97	2.1	0.964	1.35	-0.471	1.37	1.36
AGAATGCGGTTATTAAGATCAGGGAATTGCGGTC	-0.19	-0.0734	0.152	-0.072	-0.0867	-0.0645	-0.416	-0.302	-0.264
CCTGCAAGGTCAATGGTCAGCTAAAGCAGCTCGC	3.65	5.83	5.9	3.75	5.35	3.77	1.8	–	2.45
ACAGTCAGGTGATGAAGGTAACTCAGGCTATCAT	0.23	0.23	0.365	-0.243	0.405	1.19	0.0421	-0.0524	-0.453
TTACCAAGGTGAAGGTCGGTGATCCCTCTGTAGA	1.61	1.3	0.916	-0.375	1.5	2.21	0.976	0.428	0.13
TCATATAGGTAGACAGGTGAAAGTCCGTAAGTTA	0.985	0.378	0.361	1.68	0.907	0.763	0.486	0.905	0.286
ATCTCTAGGTAACAAGTTCAGTGTAAGAGAGGAC	1.94	1.5	1.49	1.15	0.874	1.8	0.989	2.3	2.99
GCGGACAGGTGAAACGCAGGTAACTCAGGGTGGC	0.239	1.13	0.717	-0.341	0.426	1.41	-0.55	-0.55	-0.834
ATATGTAGGTTATGGGTCATTCAGGTTGGTTCGC	2.97	3.09	2.28	1.31	3.79	2.74	1.53	4.33	2.76
ACTATTAGCTGAGACGAGGGCAACCGATAGGTTG	1.27	0.452	0.667	0.345	0.587	0.992	0.251	0.232	0.999
AGAACGATGGCACGCTGAGTTGATAGCAGAGTAG	-0.907	-0.162	-0.0451	-0.483	-0.397	-0.632	-1.01	-0.574	-0.128
TTTCCAAGGTGAGCTGAGGTCGTTGATCCAACTC	1.73	1.51	1.2	0.414	1.59	4.61	2.71	–	2.61
CCAGACAGGTGAGAAGGTAAGTCAGCCTCGATTA	0.641	0.215	0.357	0.0817	0.216	0.3	0.145	-0.106	-0.136
CCTACTAGGCCATCAGGTCATTGATATCAACGTT	3.07	2.45	2.56	1.43	1.71	3.32	3.28	2.26	2.51
TCTATTAGATGAAGGGCAACCGACGAGTCCGTTT	1.1	0.508	0.672	1.4	0.961	0.13	-0.334	1.02	0.972
CCTCGGGGGACAGAAGGTCAGAGCTGTCCGCTTT	3.57	4.6	4.23	0.388	2.83	3.31	0.175	2.3	0.0933
GCGACTGGGGCATCAGCAGGTTAGCATAACTTAA	0.258	0.506	0.0514	-0.821	0.0592	0.204	-0.74	-0.526	-0.612
TCATATAGGCAAACAGGTGAAAGTCCGTAAGTTA	0.521	0.00145	0.112	1.26	0.527	0.197	0.185	0.719	0.251
TCATTTAGGTAAATGCTAGGTGAAAGTCCGATCT	0.541	0.116	0.0576	1.57	0.519	1.69	0.878	0.573	0.0956
TCACGGAGGACACGAAAGGTCAGAGCTCGACATC	4.82	4.96	5.55	1.1	4.31	3.55	1.26	3.47	1.17
TAGCCTAGGTCATGCGGGCCTGTATAGTGTCGGC	2.91	3.78	4.07	0.686	2.87	3.03	1.05	1.75	-0.143
CCGACTGGGGCAAGGTTACCCTAACGCACAGCCA	1.51	0.945	1.06	-0.485	1.08	1.47	0.84	0.016	-0.188
TCATATAGGTAATACAGGTAAAAGTCGGCATCTA	-0.0506	0.506	0.536	1.9	1.21	0.497	0.159	–	0.0521
CCTCGGAGGACAACAGGAGGTAAGAGCTGCCAGA	0.361	0.652	1.09	-0.216	-0.00959	0.811	-0.12	-0.357	-0.145
TCTAGTAGATCAATAGAGGTTAAGAAAGTGCGCT	1.38	0.728	0.2	0.439	1.56	2.09	-0.79	1.84	0.312

— the supplement of paper PMC6555819
